Screening results as filed in PubChem BioAssay.
Cruzain noTriton – blocks cruzain activity in detergent-free assay. actives 2.3% (n = 200,000). purified cruzain, Z-FR-AMC fluorescence, no detergent. Potency, µM, hits mostly inhibitors. P25779; also: nearly all actives have a fitted effect of over 40% in size
Target sequence (P25779 123-467 limits assumed): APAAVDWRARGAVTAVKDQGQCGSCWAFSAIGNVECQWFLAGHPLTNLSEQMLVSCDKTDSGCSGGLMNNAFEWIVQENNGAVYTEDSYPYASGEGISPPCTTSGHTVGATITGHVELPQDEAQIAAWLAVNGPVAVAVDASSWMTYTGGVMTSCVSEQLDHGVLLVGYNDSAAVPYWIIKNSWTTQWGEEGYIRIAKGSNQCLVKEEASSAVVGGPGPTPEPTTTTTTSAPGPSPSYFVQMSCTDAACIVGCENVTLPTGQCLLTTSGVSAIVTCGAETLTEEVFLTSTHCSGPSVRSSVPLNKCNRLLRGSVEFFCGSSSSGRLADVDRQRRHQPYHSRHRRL
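Detergent-free condition (0.00005% Triton X-100) in acetate buffer pH 5.5 with DTT. 1.5 nM enzyme and compound were pre-mixed 15 min, then 2 uM Z-FR-AMC substrate added; reaction progress from fluorescence change between first and third reads (60 s).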
NS1 inh – inhibitors of influenza NS1 protein function | Potency, µM (series often up to 46.1 µM) | actives 0.4% (n = 270,000) | AID 2326; calls by dose curve; also: actives are rising curves; nearly all actives have a fitted effect of over 50% in size
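In this qHTS, NS1 from influenza A is expressed in budding yeast, where it slows growth. Cells are switched from glucose to 2% galactose medium (pH 6.0, -URA), treated with compound, and growth recovery is read at OD600.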
Cruzain inh Det – blocks cruzain activity in presence of Triton detergent; purified cruzain, Z-FR-AMC fluorescence, 0.01% Triton; Potency, µM, hits mostly inhibitors; actives 0.43% (n = 200,000); also: nearly all actives have a fitted effect of over 40% in size
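Z-FR-AMC hydrolysis (2 uM substrate) by cruzain (1.5 nM) monitored kinetically at ex 360/em 450 nm after 15 min room-temperature compound exposure; 0.01% Triton X-100, pH 5.5, 5 mM DTT.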
Hits are given with their value. Only a selection was taken, and hits are over-represented in it overall. Unless noted, calls follow the shape of the dose curve; as a rule, active = well fitted curve in the direction sought with a large enough effect; inconclusive = small, poorly fitted or top-dose-only effect, or another doubt; inactive = no such curve, though single readings can be large; an effect the other way counts as inactive or inconclusive.

Cc1sc(NC(=O)c2cc(-c3ccccc3)nc3ccccc23)c(C(N)=O)c1C was read as Cruzain noTriton inactive, NS1 inh inactive and Cruzain inh Det inactive.
`CCN(CC)CCCC(C)n1c(-c2ccccc2)nc2c(NC3CCCCC3)nc(C)nc21` (stereo not given) gave Cruzain noTriton inactive and Cruzain inh Det inactive.
`O=C(c1cccc(F)c1)N1CCC2(CCCN(Cc3nccs3)C2)CC1` gave Cruzain noTriton inactive and Cruzain inh Det inactive.
For Cc1c(OCc2ccc([N+](=O)[O-])cc2)ccc2c3c(c(=O)oc12)CCC3 the results were Cruzain noTriton inactive, NS1 inh inactive and Cruzain inh Det inactive.
For CCCCCCNC(=O)C(C#N)c1nc2ccccc2nc1N1CCCC1 (stereo not given) the results were Cruzain noTriton inactive, NS1 inh inactive and Cruzain inh Det inactive.
`c1ccc(C2CO2)cc1` (stereo not given) gave Cruzain noTriton inactive and Cruzain inh Det inactive.
Screening Cc1ccc(S(=O)ON2CCC(C(=O)O)(c3ccccc3)CC2)cc1 (stereo not given) returned Cruzain noTriton inactive, NS1 inh inactive and Cruzain inh Det inactive.
Cc1cc(/C=N/NC(=O)Cn2c3ccccc3c(=O)c3ccccc32)c(C)n1-c1ccccc1 was read as Cruzain noTriton 16µM, NS1 inh inactive and Cruzain inh Det inactive.
`Cc1ccccc1-c1cc(C(=O)Nc2sc(C(=O)OC(C)C)c(C)c2C#N)c2ccccc2n1` gave Cruzain noTriton 10µM, NS1 inh inactive and Cruzain inh Det inactive.
`COc1ccc(OC)c(-c2cc(C(=O)Nc3sc4c(c3C#N)CCC(C)C4)c3ccccc3n2)c1` (stereo not given) gave Cruzain noTriton inconclusive, NS1 inh inactive and Cruzain inh Det inactive.
CC(C)N(Cc1ccccc1)C(=O)CN1C(=O)CSc2ccc(S(=O)(=O)N3CCCC3)cc21 was read as Cruzain noTriton inactive and Cruzain inh Det inactive.
`CC(=O)NCCc1nc2ccccc2n1CCOc1ccccc1C` gave NS1 inh inactive.
Screening C/C(=N\N=C1/NC(=O)C(C)S1)c1ccc([N+](=O)[O-])cc1 (stereo not given) returned Cruzain noTriton 15.8µM, NS1 inh inactive and Cruzain inh Det 25.1µM.
Screening O=C(NCCCc1nc2ccccc2n1Cc1ccc(Cl)cc1)C1CCCCC1 returned Cruzain noTriton inactive and Cruzain inh Det inactive.
Screening CC1Cn2c(C(=O)NCc3cccc(Br)c3)cc3cccc(c32)S1 (stereo not given) returned Cruzain noTriton inconclusive and Cruzain inh Det inactive.
Screening CC1Cc2cc(S(=O)(=O)CCC(=O)Nc3ccc(Cl)cc3F)ccc2N1C(=O)C1CC1 (stereo not given) returned Cruzain noTriton inactive and Cruzain inh Det inactive.
For CCc1cccc(N2C(=O)CS(=O)(=O)C23C(=O)N(Cc2ccc(F)cc2)c2ccc(C)cc23)c1 (stereo not given) the results were Cruzain noTriton inconclusive and Cruzain inh Det inactive.
`COc1ccc(-c2csc(/C(C#N)=C/Nc3ccc4c(c3)OCCO4)n2)cc1` gave Cruzain noTriton 13µM, NS1 inh inactive and Cruzain inh Det inactive.
Screening COCCNC(=O)c1onc(CCl)c1C(=O)OC returned Cruzain noTriton inactive, NS1 inh inactive and Cruzain inh Det inactive.
Screening CC1CCc2c(sc(NC(=O)CSc3ncnc4c3cnn4-c3ccccc3Cl)c2C#N)C1 (stereo not given) returned Cruzain noTriton 10µM, NS1 inh inactive and Cruzain inh Det inactive.
CC(=O)Nc1nc(-c2ccc(Br)s2)cs1 was read as Cruzain noTriton 13µM, NS1 inh inactive and Cruzain inh Det inactive.
c1ccc2[nH]c(NCc3ccc4c(c3)OCO4)nc2c1 was read as NS1 inh inactive.
`Clc1ccccc1-c1cc(NCc2ccccc2)ncn1` gave Cruzain noTriton inactive and Cruzain inh Det inactive.
For CCN1CCN(C(c2ccc(SC)cc2)c2c(O)cc(C)n(CCOC)c2=O)CC1 (stereo not given) the results were Cruzain noTriton inconclusive and Cruzain inh Det inactive.
COc1cccc(Cn2c(=O)c(-c3ccc(Cl)cc3)nc3cnc(OC)nc32)c1 was read as Cruzain noTriton inactive and Cruzain inh Det inactive.
For c1ccc(-c2nnc(CN3CCCCC3)o2)cc1 the results were NS1 inh inactive.
Cc1ccc(CN2CCSc3ccc(C(=O)N4CCOCC4)cc32)cc1 was read as NS1 inh inactive.
For O=C(N=C1SCC(=O)N1c1ccccc1)c1ccco1 the results were Cruzain noTriton inactive, NS1 inh inactive and Cruzain inh Det inactive.
Screening COc1ccc2nc(N3C(=O)/C(=C/c4ccccc4)NC3=S)sc2c1 returned Cruzain noTriton 13µM, NS1 inh inactive and Cruzain inh Det inactive.
Screening O=C(CSc1nnc(-c2ccc(Cl)cc2)o1)N1CCN(c2ccccc2)CC1 returned Cruzain noTriton 16µM, NS1 inh inactive and Cruzain inh Det inactive.
Screening COc1ccc(Cl)cc1NC(=O)COC(=O)CNC(=O)c1ccc([N+](=O)[O-])c(C)c1 returned Cruzain noTriton inconclusive, NS1 inh inactive and Cruzain inh Det 20µM.
Cc1cc(C(=O)NCC(=O)OCC(=O)N2CCCCCC2)ccc1[N+](=O)[O-] was read as Cruzain noTriton 16µM, NS1 inh inactive and Cruzain inh Det 14µM.
`CC(=O)Nc1c(C)nn(-c2ccccc2)c1N1CCC(C(=O)NCc2ccccc2Cl)CC1` gave Cruzain noTriton inactive and Cruzain inh Det 28.2µM.
CCOC(=O)c1cc(C)n(CCc2ccccc2)c1C was read as Cruzain noTriton inactive, NS1 inh inactive and Cruzain inh Det inactive.
Screening C/C(=N\NC(=O)c1cccc(S(=O)(=O)Nc2ccccc2Cl)c1)c1ccc(-n2ccnc2)cc1 returned Cruzain noTriton 20µM, NS1 inh inactive and Cruzain inh Det inactive.
Cc1ccc(-n2c(C)cc(/C=c3/sc4nc5ccccc5n4c3=O)c2C)cc1 was read as Cruzain noTriton 10µM, NS1 inh inactive and Cruzain inh Det inactive.
Screening CC1CCCCC12NC(=O)N(CC(=O)Nc1sc3c(c1C(N)=O)CCC3)C2=O (stereo not given) returned Cruzain noTriton inactive, NS1 inh inactive and Cruzain inh Det inactive.
Screening CCCn1c(-c2ccc(F)cc2)nc2c(NCCN(C)C)nc(C)nc21 returned Cruzain noTriton inactive and Cruzain inh Det inactive.
Screening c1ccc(CNc2nc(-c3ccoc3)nc3ccccc23)cc1 returned Cruzain noTriton 25µM and Cruzain inh Det inactive.
For COc1ccc(-c2cc(=O)oc3cc(OCC(=O)c4cccc([N+](=O)[O-])c4)ccc23)cc1 the results were Cruzain noTriton 25µM, NS1 inh inconclusive and Cruzain inh Det inactive.
Screening CC1CN=C(Nc2cccc3ccccc23)S1 (stereo not given) returned Cruzain noTriton inactive, NS1 inh inactive and Cruzain inh Det inactive.
CC(C)CCN1CC(O)=C(c2nc(-c3ccc(Cl)cc3)cs2)C1=N was read as Cruzain noTriton 25µM, NS1 inh inactive and Cruzain inh Det inactive.
Screening CCN(C(=O)COC(=O)c1ccc(F)c(S(=O)(=O)N2CCOCC2)c1)C1CCS(=O)(=O)C1 (stereo not given) returned NS1 inh inactive.
